Hit rate of the full screen: of about 650,000 compounds, about 5,900 (0.91%) were called active. Rule as the data show it: active = inhibition above about 50%; inactive = the rest. What follows is part of a selection rich in actives, with near analogues and random picks from the rest.

The target in the assay is Microphthalmia-associated transcription factor (Homo sapiens) (UniProt O75030). The assay can be described thus: MITF inhibitors, primary screen, biochemical, AlphaScreen, human (AID 1259374).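 Also: 0% = vehicle wells with protein.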 The conditions noted are these: AlphaScreen MITF homodimerization, bead proximity signal; at 2.6 µM; hits give high values.
Microphthalmia-associated transcription factor (Homo sapiens), sequence (O75030 whole entry, looked up): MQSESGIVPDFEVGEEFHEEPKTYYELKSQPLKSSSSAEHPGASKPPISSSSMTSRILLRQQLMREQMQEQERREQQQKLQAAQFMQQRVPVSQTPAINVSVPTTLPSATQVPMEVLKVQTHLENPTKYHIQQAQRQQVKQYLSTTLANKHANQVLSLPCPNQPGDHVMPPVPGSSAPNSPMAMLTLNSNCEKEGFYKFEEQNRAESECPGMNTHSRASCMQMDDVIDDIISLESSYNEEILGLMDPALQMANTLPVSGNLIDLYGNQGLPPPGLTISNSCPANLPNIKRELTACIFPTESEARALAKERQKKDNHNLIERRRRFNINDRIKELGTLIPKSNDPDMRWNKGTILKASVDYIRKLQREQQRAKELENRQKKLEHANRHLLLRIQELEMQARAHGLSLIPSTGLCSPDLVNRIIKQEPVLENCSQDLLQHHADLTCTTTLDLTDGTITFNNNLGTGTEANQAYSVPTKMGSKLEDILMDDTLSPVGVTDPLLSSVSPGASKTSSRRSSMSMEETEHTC
As for `CCc1nc2sc(C(c3ccc(F)cc3)N3CCCC3)c(O)n2n1` (stereo not given), the inhibition (commonly the drop in the measured response relative to a control, in per cent) was -1.32% (inactive).

Turning to `COC(=O)c1sc(NC(=O)c2cccc(OC)c2OC)c(C#N)c1C`, the inhibition is 15.6% (inactive).

As to `O=C(Cn1cncn1)NCCCOc1cccc(CN2CCCCCCC2)c1`, the inhibition was -3.47% (inactive).

For `CCOC(=O)C1C(=O)C=C(c2ccc(F)cc2)CC1c1cccs1` (stereo not given), the inhibition is -5.44% (inactive).

Regarding `COc1cccc(OC)c1C(=O)N1CCN(Cc2ccccc2F)CC1`, the inhibition was 55.7% (active).

Turning to `CC(=O)Nc1ccc(OCC(O)CN2CCN(c3cccc(C(F)(F)F)c3)CC2)cc1` (stereo not given), the inhibition was 10.8% (inactive).

Turning to `Cc1cc(S(=O)(=O)Nc2ccc3c(c2)OCCO3)ccc1-n1cnnn1`, the inhibition is 53% (active).

Take `CCOC(=O)c1sc(=S)n(-c2cccc(C(F)(F)F)c2)c1N`: the inhibition is -1.48% (inactive).

For the compound `Cc1ccnc(NC(c2ccccc2Cl)c2ccc3cccnc3c2O)c1` (stereo not given), the inhibition is 22.3% (inactive).

As for `CC(C)NC(=O)Cn1nc(SCc2ccccn2)nc1N`, the inhibition was 2.01% (inactive).

Turning to `COc1ccc(-c2nnn(CC(=O)NCc3ccc(C)cc3)n2)cc1OC`, the inhibition was 16.6% (inactive).

On to `O=C(/C=C/c1ccc([N+](=O)[O-])cc1)NCCSC1CCCCC1`, for which the inhibition was 27.9% (inactive).

As to `COc1ccccc1C(=O)N/N=C/c1ccc(O)cc1O`, the inhibition is 23.2% (inactive).

Consider `CCN(CC)C(=O)C1CCCN(Cc2ccc([N+](=O)[O-])cc2)C1` (stereo not given), for which the inhibition is 27.7% (inactive).

For the compound `CCN(CC)C(=O)C1CCCN(c2cccc(C(=O)NCCOc3ccccc3)c2)C1` (stereo not given), the inhibition was 17.9% (inactive).

As for `N#C/C(=C(/O)c1cc(-c2ccccc2)nc2ccccc12)c1nc2ccccc2[nH]1`, the inhibition was -0.49% (inactive).

For the compound `O=C(NNC(=O)c1cc([N+](=O)[O-])ccc1Cl)c1cccc(Cl)c1`, the inhibition was -0.55% (inactive).

On to `Cc1ccc(/C=C2/C(=O)N(C)C(=S)N(c3ccccc3)C2=O)s1`, for which the inhibition was 23.2% (inactive).

Take `CCOC(=O)COc1cc2occ(Oc3cnn(-c4ccccc4)c3)c(=O)c2cc1CC`: the inhibition was 9.58% (inactive).

As for `CCOc1ccc(OCCN2CCNCC2)cc1`, the inhibition was 12.2% (inactive).

In the case of `C/C(=N/NC(=O)Cc1cccs1)c1ccc(Br)cc1`, the inhibition was 7.44% (inactive).

`COc1cc(Br)cc(/C=N/NC(=O)c2cc(-c3ccccc3)n[nH]2)c1O`: the inhibition is -36.5% (inactive).

With `COc1ccc(-c2csc3nc(C)n(N)c(=O)c23)cc1OC`, the inhibition is 14.4% (inactive).

Turning to `NC(=O)c1ccccc1NC(=O)CCl`, the inhibition was 0.34% (inactive).

In the case of `CCC(C)c1ccccc1NC(=O)CN(C)CC(=O)Nc1ccccc1SC` (stereo not given), the inhibition is 89.7% (active).

Regarding `COc1ccc(C(=O)N2CCN(Cc3cc(OC)c(OC)cc3OC)CC2)cc1`, the inhibition is -7.92% (inactive).

As to `N/C(=N\OC(=O)c1cccc(F)c1)c1ccc(Cl)cc1`, the inhibition was 17.5% (inactive).

Regarding `O=C1NC(=S)N(c2ccccc2)C(=O)/C1=C/c1ccc(N2CCCC2)o1`, the inhibition was 1.33% (inactive).

As to `COc1ccc2[nH]c3c(c2c1)CCOC31CCN(C(=O)CC2(CC(=O)O)CCCC2)CC1`, the inhibition was -10.7% (inactive).

Take `CN(Cc1cccs1)C(=O)CC1(c2cccc(F)c2)CC(=O)N(C2CCCC2)C1=O` (stereo not given): the inhibition was 7.07% (inactive).

Regarding `COc1ccc2c(c1)CC(C(=O)Nc1ccc(-c3ccncc3)cc1Oc1ccccc1)CO2` (stereo not given), the inhibition is 12.9% (inactive).

Regarding `Cc1nc2ccccn2c1/C(O)=C1\C(=O)C(=O)N(Cc2ccccc2)C1c1cccnc1` (stereo not given), the inhibition was 66.2% (active).

On to `C=CCN1C(=O)/C(=C\c2cc(OC)c(O)c([N+](=O)[O-])c2)C(=O)NC1=S`, for which the inhibition is 57.5% (active).

For `COc1cccc(C(=O)NCCSc2ncc(-c3ccc(C)cc3)[nH]2)c1`, the inhibition was 8.31% (inactive).

As to `O=C1CCCN1CCCNc1ccnc(Nc2nccc3ccccc23)n1`, the inhibition is -1.07% (inactive).

In the case of `COc1cccc(OC)c1C(=O)OCC(=O)/C(C#N)=C(\C)N`, the inhibition is -4.31% (inactive).

In the case of `Cn1c(=NC(=O)COc2ccccc2)sc2cc(S(C)(=O)=O)ccc21`, the inhibition was 52.2% (active).

As to `OCCC1CN(Cc2cccc(F)c2)CCN1C1CCCC1` (stereo not given), the inhibition is 14.7% (inactive).

In the case of `NC(=O)c1ccc(N=Cc2cccc(O)c2O)cc1`, the inhibition was 25.2% (inactive).

For the compound `Fc1ccc(-c2cccc3ccc(N4CCN(c5ncccn5)CC4)nc23)cc1`, the inhibition is 2.86% (inactive).

Turning to `COc1ccc(-c2ncc(C)c(NC3CCN(Cc4ccccc4)CC3)n2)cc1`, the inhibition was 9.68% (inactive).

For the compound `CC1CN(c2ccc(/C=C(\C#N)c3nc4ccccc4[nH]3)o2)CC(C)O1` (stereo not given), the inhibition was -14.4% (inactive).

Take `O=C(Nc1ccc(-c2ccncc2)c(C(F)(F)F)c1)C1COc2ccccc2O1` (stereo not given): the inhibition is 53.1% (active).

On to `Cc1cc(NC(=O)c2ccco2)ncc1NC(=O)c1cnccn1`, for which the inhibition is 6.96% (inactive).

In the case of `O=C(COc1ccccc1)Nc1ccc(N2CCC(NCCc3cccs3)CC2)cc1`, the inhibition was 8.32% (inactive).

Take `COc1cc(CN2CCN(c3ccccc3OC)CC2)cc(OC)c1`: the inhibition is 10.9% (inactive).

Take `CN(C)CCCNC(=O)C(=O)Nc1ccccc1F`: the inhibition is -6.25% (inactive).

For `CCN1C(=O)/C(=C\c2ccc(O)cc2)C(=O)NC1=S`, the inhibition was 3.62% (inactive).

On to `Fc1ccc(CN2CCN(C3CCCC3)CC2)cc1`, for which the inhibition is 57.1% (active).

Regarding `O=C(Nc1nc2ccccc2s1)C(Cc1ccccc1)N1C(=O)c2ccccc2C1=O` (stereo not given), the inhibition was -3.65% (inactive).

`COc1cc(N/N=C(\C)c2ccc([N+](=O)[O-])cc2)ncn1`: the inhibition is 9.19% (inactive).

For `Cc1ccc(OCC(=O)N/N=C/c2cc(C)ccc2O)cc1`, the inhibition was 15.3% (inactive).

`COc1ccccc1N(CN1CCCC1=O)C(=O)c1cc(C)cc(C)c1`: the inhibition is 3.77% (inactive).

On to `c1ccc(CN2CCN(Cc3ccco3)CC2)cc1`, for which the inhibition was 12.7% (inactive).

Regarding `CC(C)(C)NC(=O)N1CCN(c2cc(N3CCCC3)ncn2)CC1`, the inhibition is 5.52% (inactive).

With `CCOC(=O)c1cc(-c2ccc(O)c(OC)c2)no1`, the inhibition is -12.8% (inactive).

Regarding `Cc1cc(C(C)(C)C)ccc1OCCN1CCNCC1`, the inhibition is 52.3% (active).

With `CC(C)C[C@@H]1NC(=O)[C@@H]2C[C@H](NC(=O)Nc3c(Cl)cccc3Cl)CN2C1=O`, the inhibition is 2.93% (inactive).

As to `COc1ccccc1NC(=O)c1ccc(N2CC3CC(C2)c2cccc(=O)n2C3)c(NC(=O)c2cccnc2)c1` (stereo not given), the inhibition was -6.03% (inactive).

As for `COC(=O)CSc1nc(C2CC2)nc2ccccc12`, the inhibition is 72.1% (active).

The values are drawn from PubChem BioAssay AID1259374 (The Scripps Research Institute Molecular Screening Center, 2018).
